# Experimental data reported in the supplement of paper PMC10933113.
# Tested on: KeratinoSens (HaCaT ARE-luciferase) cells;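 active = curve rank above 3; inactive = curve rank 0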
# Assay: Nrf2/ARE luciferase activation call in qHTS KeratinoSens assay (1 = active, 0 = inactive)
row,SMILES,Nrf2/ARE luciferase activation call
1,CCn1cc[n+](C)c1C.O=S(=O)([O-])C(F)(F)F,not active ARE inducer (skin sensitizer alert) (inactive)
2,CCOC(=O)Nc1ccc(NCc2ccc(F)cc2)nc1N.O=C(O)/C=C\C(=O)O,not active ARE inducer (skin sensitizer alert) (inactive)
3,CCCC[n+]1cccc(C)c1.O=S(=O)([O-])C(F)(F)F,not active ARE inducer (skin sensitizer alert) (inactive)
4,CCN(CC)CCc1nc(-c2ccccc2)no1.O=C(O)CC(O)(CC(=O)O)C(=O)O,not active ARE inducer (skin sensitizer alert) (inactive)
5,COC[C@H](c1ccc(C(F)(F)F)cc1)N1CCN(C2(C)CCN(C(=O)c3c(C)ncnc3C)CC2)C[C@H]1C.O=C(O)/C=C\C(=O)O,not active ARE inducer (skin sensitizer alert) (inactive)
6,CC(C)C[P+](C)(CC(C)C)CC(C)C.Cc1ccc(S(=O)(=O)[O-])cc1,not active ARE inducer (skin sensitizer alert) (inactive)
7,CCN(CC)CCOC(=O)C1(c2ccccc2)CCCC1.CCN(CC)CCOC(=O)C1(c2ccccc2)CCCC1.O=S(=O)(O)CCS(=O)(=O)O,not active ARE inducer (skin sensitizer alert) (inactive)
8,CN1CCN(CCCN2c3ccccc3Sc3ccc(Cl)cc32)CC1.O=C(O)/C=C\C(=O)O.O=C(O)/C=C\C(=O)O,not active ARE inducer (skin sensitizer alert) (inactive)
